Bioassay records (PubChem)
gsp agonist: qHTS for Agonist of gsp, the Etiologic Mutation Responsible for Fibrous Dysplasia/McCune-Albright Syndrome: qHTS | AID 624287, 2012 | hit rate 0.13% among 340,000 | Potency, µM (highest dose often 76.9 µM), hits mostly activators | gsp mutant cells, cAMP HTRF, 30 min; active = well fitted activation curve with a large enough effect; inconclusive = small, poorly fitted or top-dose-only effect, or another doubt; inactive = no such curve, though single readings can be large or run the other way; cell line not stated here;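 also: phosphodiesterase inhibitor Ro 20-1724 added with compounds to block cAMP breakdown; nearly all actives have a fitted effect of over 60% in size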
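Cells stably selected in G418 were plated at 2000/well, grown 16-24 hr, then given compounds in DMSO with the PDE inhibitor […] (300 uM solution added) for 30 min at 37C; cAMP was read by HTRF.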
ASM inhibitor: Inhibitors of Secretory Acid Sphingomyelinase (S-ASM): qHTS | placental ASM, HMU-PC fluorogenic substrate, 60 min | Potency, µM (titrated, usually from 57.5 µM), usual class: inhibitors | hit rate 0.006% among 340,000; active = well fitted inhibition curve with a large enough effect; inconclusive = small, poorly fitted or top-dose-only effect; inactive = no such curve, though single readings can be large or run the other way
Target sequence (P17405 47-631 limits assumed): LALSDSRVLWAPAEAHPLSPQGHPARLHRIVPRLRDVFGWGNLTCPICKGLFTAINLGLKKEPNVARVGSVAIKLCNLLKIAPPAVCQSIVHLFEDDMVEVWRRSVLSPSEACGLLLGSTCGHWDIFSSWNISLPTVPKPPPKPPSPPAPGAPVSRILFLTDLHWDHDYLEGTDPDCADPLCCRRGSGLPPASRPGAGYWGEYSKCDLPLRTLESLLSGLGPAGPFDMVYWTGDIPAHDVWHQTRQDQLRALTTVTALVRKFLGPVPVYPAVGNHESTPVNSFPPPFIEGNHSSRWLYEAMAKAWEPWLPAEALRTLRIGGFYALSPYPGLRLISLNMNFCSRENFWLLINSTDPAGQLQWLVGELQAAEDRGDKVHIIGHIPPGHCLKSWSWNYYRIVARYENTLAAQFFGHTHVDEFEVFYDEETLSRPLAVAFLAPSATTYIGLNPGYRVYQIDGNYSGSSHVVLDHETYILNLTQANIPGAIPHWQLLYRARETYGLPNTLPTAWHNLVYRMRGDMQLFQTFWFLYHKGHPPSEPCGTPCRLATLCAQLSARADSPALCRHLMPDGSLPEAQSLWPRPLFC
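Human placenta-derived ASM enzyme was preincubated with compound for 10 minutes at room temperature, then given fluorogenic substrate HMU-PC0 (9 uM final) for 60 minutes at 37 °C; a pH 10 stop preceded fluorescence reading at Ex 386/Em 447 nm.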
gsp antagonist: qHTS for Antagonists of gsp, the Etiologic Mutation Responsible for Fibrous Dysplasia/McCune-Albright Syndrome: qHTS | gsp-mutant cells, cAMP HTRF, 30 min | Potency, µM (highest dose often 76.9 µM), most hits filed as inhibitors | hit rate 0.4% among 340,000 | AID 624288, 2012; calls by dose curve; cell line not stated here;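 also: intracellular cAMP measured with PDE inhibitor Ro 20-1724 present during compound exposure; nearly all actives have a fitted effect of over 65% in size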
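Measurement of cellular cAMP by homogeneous time-resolved fluorescence following a 30 min compound exposure at 37C. The PDE inhibitor […] was present throughout; the assay buffer was DPBS with 0.05% BSA and 0.005% Tween 20.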
TSHR antag: Antagonists of the Thyroid Stimulating Hormone Receptor: HTS campaign | Thyrotropin receptor (Homo sapiens), P16473 | TSHR-expressing cells, TSH-stimulated cAMP HTRF, 2 h; hits give low values | activity change, negative = inhibition, % at 11.5 µM | hit rate 0.2% among 330,000 | AID 504810, 2011;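 active = activity change below a set negative limit, meaning inhibition stronger than a set level, cut at about -70% in these data; inconclusive = activity change between two set negative limits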
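Antagonism was scored as loss of TSH-driven cAMP in TSHR cells, stimulated with 4nM TSH (EC80) for 2 hours at 37 deg C and detected by homogeneous HTRF competition immunoassay.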
A number is an active result; - = inactive; ? = inconclusive; . = not tested or not shown; [ ] = dose if it differs, or a comment. Shown are actives, neighbours in structure and some others; about 0.63% of the full set was active somewhere.

SMILES | gsp agonist | ASM inhibitor | gsp antagonist | TSHR antag
COC(=O)c1sc(NC(=O)c2c(OC)cccc2OC)c(C#N)c1C | 28µM | - | - | -
O=C(NCCOc1ccccc1)c1ccccc1Cl | -[15.4 µM] | - | - | -
Cc1nc(-c2cccc(NC(=O)c3ccc(-n4nccc4C)cc3)c2)cs1 | - | - | ? | -72.1
Cc1cc(C(=O)N/N=C/c2ccc(OCc3ccccc3)cc2)c(C)o1 | -[15.4 µM] | - | - | -
CC(C)(C)c1cc(-c2csc(Nc3ccccc3)[n+]2Cc2ccc(C(=O)O)cc2)cc(C(C)(C)C)c1O | -[15.4 µM] | - | 31.6µM | -
COc1ccc(C)cc1NC(=O)CCS(=O)(=O)c1ccc2c(c1)oc(=O)n2C | - | - | - | -
O=C(CCS(=O)(=O)c1ccccc1)Nc1nc2cc3c(cc2s1)OCO3 | - | - | 50µM | -
O=P(CCCCCCCCCP(=O)(c1ccccc1)c1ccccc1)(c1ccccc1)c1ccccc1 | - | - | 39.8µM | -
COc1ccc(NC(=O)CN2CCCC2c2cccs2)cc1S(=O)(=O)N1CCCCC1 (stereo unspecified) | - | - | 35µM | -
CC1=CN2C(=NC(=O)CC2(C)C(=O)N(CC(=O)NC2CCCC2)Cc2ccc(Cl)cc2)C=C1 (stereo unspecified) | -[15.4 µM] | - | . | -
CC1CCCCN1C(=O)c1ccc(CS(=O)(=O)Cc2ccccc2)cc1 (stereo unspecified) | - | - | - | -
O=C(Cn1cnc2c(nnn2-c2ccc(F)cc2)c1=O)NCC1CCCO1 (stereo unspecified) | 10µM | - | - | -
CC(=O)Nc1ccc(Br)c2ccccc12 | 28.2µM | - | - | -
O=C(O)/C=C/C(=O)Nc1ccc(S(=O)(=O)N2CCCC2)cc1 | - | - | - | -
CN(Cc1ccc(-n2cccn2)cc1)C(=O)c1cnn2c1NC(c1ccco1)CC2C(F)(F)F (stereo unspecified) | - | - | 32µM | -
O=C(Cn1nc(-c2ccccc2)ccc1=O)Nc1ccc(-n2cnnn2)cc1 | -[15.4 µM] | - | 44.7µM | -
O=C(Nc1cccc(Cl)c1)Nc1nnc(-c2ccncc2)s1 | - | - | ? | -73.3
COc1ccc(-c2sc3ccccc3c2/C=C/c2ccc(OC)c(OC)c2)cc1 | ? | - | - | -
O=C(CSc1nc2ccc([N+](=O)[O-])cc2[nH]1)NC1CCCCCC1 | -[15.4 µM] | - | 40µM | -
N#C/C(=C\c1ccc(N2CCOCC2)o1)c1ccccc1 | - | - | - | -81.9
Cc1ccc(C(=O)OCC(=O)c2c[nH]c3ccccc23)cc1NC(=O)c1ccco1 | -[15.4 µM] | - | - | -
Cn1nc(C(=O)Nc2nc(-c3ccc(F)cc3)cs2)ccc1=O | - | - | - | -
Cc1ccc(Sc2c(O)c3ccccc3n(C)c2=O)cc1 | 13µM | - | - | -
O=C(Nc1ccc(Br)c2ccccc12)c1ccc2ccccc2c1O | ? | - | ? | ?
Oc1ccc(COc2cccc3ccccc23)c2cccnc12 | . | . | . | -
SMILES | gsp agonist | ASM inhibitor | gsp antagonist | TSHR antag
COc1cc(Br)cc(C2C3=C(CCCC3=O)N(c3ccc(F)cc3)C3=C2C(=O)CCC3)c1O | ? | - | 32µM | -
CC1(C)CC(O)CC(C)(C)N1CC(O)COCc1ccccc1 (stereo unspecified) | ? | - | - | -134.4
COC(=O)c1ccc(-n2c(CCC(=O)O)ccc2-c2ccc(C)cc2)cc1 | - | - | 31.6µM | -
CC1CCN(C(=O)CSc2ccc(-c3cccc([N+](=O)[O-])c3)nn2)CC1 | -[15.4 µM] | - | 28µM | -
N=C1/C(=C/c2cccs2)C(=O)N=C2SN=C(SCc3ccccc3)N12 | - | - | 31.6µM | -
Cc1cccc(-n2c(C)c(-c3ccccc3)[nH]c2=S)c1 | -[15.4 µM] | - | - | -
CCN(CC)S(=O)(=O)c1cc(NC(=O)NCCCl)ccc1C | -[15.4 µM] | - | - | -71
Cc1cccc2c1-c1sc(C(=O)NCCCN3CCCC(C)C3)cc1CO2 (stereo unspecified) | ? | - | - | -75
CC(C(=O)Nc1ccc(S(=O)(=O)N2CCCC2)cc1)N1CCCC(C(N)=O)C1 (stereo unspecified) | - | - | - | -
O=C1c2ccccc2C(=O)N1CCOc1ccccc1Cl | - | - | - | -
CCOC(=O)C(Cc1ccccc1)NC(=O)CCc1nnc2ccc(N3CCOCC3)nn12 (stereo unspecified) | 20µM | - | - | -
COc1cccc2sc(/N=C/N(C)C)nc12 | - | - | - | -
COc1ccc(C(=O)NCc2ccncc2)cc1S(=O)(=O)N1CCOCC1 | - | - | - | -
N#Cc1ccc(C[C@H](C(=O)O)N2C(=O)c3ccc(C(=O)O)cc3C2=O)cc1 | . | . | . | -
CCO[C@@H]1OC(C(=O)NCc2ccccc2)=C[C@H](C2CCCCC2)[C@H]1CCCO | - | - | 11µM | -
CC(=O)Nc1ccc(S(=O)(=O)Nc2c(NC3CCCCC3)c3ccccc3oc2=O)cc1 | - | - | - | -89.2
O=C(c1ccc2c(c1)OCO2)N1CCC2(CC1)Oc1ccc(F)cc1C(=O)C21CC(c2cccnc2)=NO1 (stereo unspecified) | . | - | 35.5µM | -
Oc1ccc(N=Nc2n[nH]c(-c3ccccc3)n2)cc1 | - | - | ? | -
CC(=O)c1ccc(OC(=O)COc2ccccc2Cl)cc1 | ? | - | - | -
O=C1/C(=C\c2ccccc2)SC(=S)N1CCC(=O)N1CCCCC1CCO (stereo unspecified) | - | - | - | -
CS(=O)(=O)N1CCN(Cc2cc(=O)n3ccsc3n2)CC1 | -[15.4 µM] | - | - | -
COc1ccc(N(Cc2ccccc2)C(=O)CSc2nnc(Cn3nnc4ccccc43)o2)cc1 | - | - | 28µM | -
FC(F)(F)c1nc(-c2cccs2)ncc1-c1nnnn1-c1ccc(Cl)cc1 | - | - | ? | -72
CCOC(=O)N1CCN(c2nc(-c3ccc(F)cc3)cs2)CC1 | - | - | 31.6µM | -
CCOc1ccc(NC(=S)NCC(c2cccnc2)N2CCOCC2)cc1 (stereo unspecified) | - | - | - | -
SMILES | gsp agonist | ASM inhibitor | gsp antagonist | TSHR antag
CCOc1ccc(NC(=S)Nc2ccc(OCC)cc2)cc1 | -[15.4 µM] | - | 35µM | -
Cc1cc(C)c(S(=O)(=O)N2CCN(C(=O)c3c(C)nn(-c4ccccc4)c3Cl)CC2)c(C)c1 | - | - | 25.1µM | .
CSc1ncc(CO)n1Cc1ccccc1 | -[15.4 µM] | - | - | -
COc1ccc(-c2sc3ccccc3c2/C=C/c2ccncc2)cc1 | . | - | 11.2µM | -
CC(=O)c1c(C)[nH]c(C(=O)Nc2cccc(S(=O)(=O)N(C)c3ccccc3)c2)c1C | - | - | 31.6µM | -
Cn1c(-c2ccccc2)c(C=O)c2ccccc21 | ? | - | - | -
O=C(CSc1nc2nc(-c3cccs3)cc(C(F)(F)F)c2c(=O)[nH]1)Nc1ccc(F)c(F)c1 | -[15.4 µM] | - | - | -
CCN(CC)c1nc(N(CC)CC)[nH]c(=O)n1 | - | - | - | .
Cc1cc(C(=O)CSc2nc3ccccc3[nH]2)c(C)n1CC1CCCO1 (stereo unspecified) | - | - | 32µM | ?
Brc1cc(Br)c2ncnc(N3CCCCC3)c2c1 | 14µM | - | - | -
